Source: PubChem BioAssay AID1508607 (The Scripps Research Institute Molecular Screening Center, 2020)
Out of some 2,300 compounds screened, about 20 (0.9%) were called active. The full list was thinned out, with actives kept by preference. A number with no mark means an inactive call.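 How the source made its calls: active means mean percent activation across replicates above the counterscreen hit cutoff of 9.17%; inactive means the rest.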

Molecular target: Glucose-dependent insulinotropic receptor (Homo sapiens) (UniProt Q8TDV5)
Assay: GPR119 activators in beta-arrestin cells, confirmation, counter-screen for GPR151 activator project, cell-based, PathHunter beta-arrestin, luminescence, set 2 (AID 1508607);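 further: 0% = median of sample wells and 100% = wells given EA reagent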
Details: 90 min, at 11.2 µM, stronger effect = higher value

Sequence of Glucose-dependent insulinotropic receptor (Homo sapiens) (Q8TDV5 whole entry, looked up): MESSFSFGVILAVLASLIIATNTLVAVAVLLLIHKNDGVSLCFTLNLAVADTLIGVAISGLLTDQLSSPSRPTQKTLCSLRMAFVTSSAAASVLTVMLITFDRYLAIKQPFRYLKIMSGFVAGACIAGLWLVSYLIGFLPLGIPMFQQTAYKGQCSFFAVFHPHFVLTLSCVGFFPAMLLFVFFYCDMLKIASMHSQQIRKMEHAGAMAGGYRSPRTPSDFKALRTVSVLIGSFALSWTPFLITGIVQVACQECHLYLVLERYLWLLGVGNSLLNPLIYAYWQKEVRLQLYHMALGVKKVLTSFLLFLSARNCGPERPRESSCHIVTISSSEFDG

| Structure (SMILES) | activation |
| --- | --- |
| O=C(COc1ccc(Cl)cc1Cl)Nc1c2c(nn1-c1ccc(F)cc1)CSC2 | 3.41% |
| O=S(=O)(/C=C/c1ccccc1)N1c2ccccc2C=CC1c1c[nH]c2ccccc12 (stereo not given) | -5.1% |
| c1ccc(N2CCOCC2)c(Nc2nc3ccccc3n3cnnc23)c1 | 0.28% |
| Nc1ncc(Br)cc1S(=O)(=O)Nc1cc(F)ccc1F | -0.83% |
| COc1cc2nc(SCC(N)=O)n3nc(CCn4nc(C)cc4C)nc3c2cc1OC | 1.45% |
| Cc1cc(Nc2ccc(N3CCOCC3)cc2)nc(Nc2ccc(-n3ccnc3)cc2)n1 | 3.07% |
| O=C(Nc1cc(C(F)(F)F)ccc1Cl)c1ccc(C(=O)C(=O)c2ccccc2)cc1 | 6.45% |
| COc1ccc(-c2nnc3sc(NC(=O)C(C)C)nn23)cc1 | -0.23% |
| CCNC(=O)C(=O)Nc1ccc(OC)cc1 | -1.66% |
| Cc1ccc2c(c1)c(=O)c1ccccc1n2CC(=O)Nc1cccc(Cl)c1C | -2.08% |
| CCOC(=O)c1cnc2c(OC)cccc2c1N1CCN(CC)CC1 | -1.9% |
| Cc1nc2n(n1)C(c1ccc(Cl)cc1)C=C(c1ccc(Cl)cc1)N2 (stereo not given) | -0.05% |
| Cc1c(NC(=O)c2cc(F)cc(F)c2)c(=O)n(-c2ccccc2)n1C | -3.89% |
| COc1ccc(-c2noc(CC(=O)NCCN3CCOCC3)n2)cc1 | 0.07% |
| CCC1CN(CCNC(=O)c2ccc(C(C)=O)s2)Cc2cc(OC)ccc2O1 (stereo not given) | 2.67% |
| CC(C)C1Nc2c(O)cc(Cl)c([N+](=O)[O-])c2C2C=CCC21 (stereo not given) | 10.3% (active) |
| COCCCNC(=O)/C(=C\c1ccco1)NC(=O)c1ccc(C)cc1 | -2.09% |
| O=C(NCCCN1CCOCC1)/C(=C/c1ccc(-c2cccc(C(F)(F)F)c2)o1)NC(=O)c1ccc(Cl)cc1 | 9.32% (active) |

| Structure (SMILES) | activation |
| --- | --- |
| C=CCN1/C(=C\C=C2\C=Nc3ccc(Br)cc32)C=Cc2ccc(C)cc21 | 20.7% (active) |
| CC(=O)c1c(C)[nH]c(C(=O)N2CCN(c3ncccn3)CC2)c1C | -3.09% |
| COc1ccccc1C(=O)COC(=O)C1(C)CC1(Cl)Cl (stereo not given) | 5.89% |
| CC1(C(=O)NCC2Cc3cccc(-c4ncccn4)c3O2)CC1 (stereo not given) | 1.78% |
| CN(C)c1ncc(/C=C2/C(=O)NC(=S)N(c3ccccc3F)C2=O)cn1 | 0.14% |
| CCOc1ccc(S(=O)(=O)N(CC(=O)NCCSc2ccccc2)c2ccccc2)cc1 | -2.47% |
| CCCCCCCCCCCCCC/C(C(=O)O)=C(\C)C(=O)O | -2.17% |
| O=C(/C=C/c1ccccn1)NCCN1Cc2ccccc2OC(c2ccccc2)C1 (stereo not given) | 1.44% |
| Cc1ccc(/C=N/NC(=O)c2ccc(O)cc2O)cc1 | -2.17% |
| CC(=O)Cc1nsc(Nc2cccc(Cl)c2C)n1 | 6.59% |
| CCOC(=O)c1nnn(CC(=O)Nc2cccc(C)c2)c1C(=O)OCC | 1.6% |
| CC1CCC(=NNC(=O)c2ccccc2O)CC1 (stereo not given) | -3.51% |
| CCN1CCC(N(Cc2ccc(F)cc2)C(=O)Nc2ccccc2F)CC1 | -1.27% |
| O=C(Cn1c(=O)oc2ccccc21)Nc1cccc(C(F)(F)F)c1 | 3.85% |
| CCOc1ccc(-c2nc(CSCC(=O)NCC3CCCO3)c(C)o2)cc1 (stereo not given) | 0.12% |
| O=C(NCc1ccco1)c1ccc2ccccc2c1 | 1.88% |
| COc1ccc(OC)c(-n2c(O)c(/C=C3\C=CC=N3)c(=O)[nH]c2=O)c1 | 1.81% |
